# The list is not random: actives were taken first. Their share in the collection is about 0.51%.
# AddAB inh = less growth of phage-infected E. coli with AddAB; E. coli expressing H. pylori AddAB, absorbance growth; inhibition, % at 11.9 µM; 330,000 tested, 0.29% active; AID 435030; in the data active = inhibition above about 12%;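 note: 0% = vehicle wells of infected cells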
# phage Ecoli inh = E. coli growth loss with phage present; growth absorbance; inhibition, % at 11.9 µM; 360,000 tested, 0.26% active; in the data active = inhibition above about 11%
# E coli growth-1 = counter-screen for AddAB inhibitors: E. coli growth inhibition. E. coli V3065 growth, OD600 absorbance, 18 h. 330,000 tested, 0.27% active. inhibition, % at 11.9 µM;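 active = inhibition above the campaign's mean inhibition across all tested compounds plus 3 SD, cut at about 9.9% in these data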;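 note: uninfected addAB+ strain grown without phage in ampicillin broth; 0% = DMSO wells and 100% = ciprofloxacin 0.95 µg/ml wells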
# pCIP destab = p/CIP protein destabilization; F442A p/CIP-EGFP cells, EGFP fluorescence, 16 h; Q05BA5; 290,000 tested, 0.01% active; decrease of EGFP signal, % at 10 µM;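 active = EGFP signal decrease of at least 30% at 10 µM or well 3 SD below plate mean, unless failing retest; inactive = the rest, including hits failing retest or dose response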
# Target sequence (Q05BA5 1-1403): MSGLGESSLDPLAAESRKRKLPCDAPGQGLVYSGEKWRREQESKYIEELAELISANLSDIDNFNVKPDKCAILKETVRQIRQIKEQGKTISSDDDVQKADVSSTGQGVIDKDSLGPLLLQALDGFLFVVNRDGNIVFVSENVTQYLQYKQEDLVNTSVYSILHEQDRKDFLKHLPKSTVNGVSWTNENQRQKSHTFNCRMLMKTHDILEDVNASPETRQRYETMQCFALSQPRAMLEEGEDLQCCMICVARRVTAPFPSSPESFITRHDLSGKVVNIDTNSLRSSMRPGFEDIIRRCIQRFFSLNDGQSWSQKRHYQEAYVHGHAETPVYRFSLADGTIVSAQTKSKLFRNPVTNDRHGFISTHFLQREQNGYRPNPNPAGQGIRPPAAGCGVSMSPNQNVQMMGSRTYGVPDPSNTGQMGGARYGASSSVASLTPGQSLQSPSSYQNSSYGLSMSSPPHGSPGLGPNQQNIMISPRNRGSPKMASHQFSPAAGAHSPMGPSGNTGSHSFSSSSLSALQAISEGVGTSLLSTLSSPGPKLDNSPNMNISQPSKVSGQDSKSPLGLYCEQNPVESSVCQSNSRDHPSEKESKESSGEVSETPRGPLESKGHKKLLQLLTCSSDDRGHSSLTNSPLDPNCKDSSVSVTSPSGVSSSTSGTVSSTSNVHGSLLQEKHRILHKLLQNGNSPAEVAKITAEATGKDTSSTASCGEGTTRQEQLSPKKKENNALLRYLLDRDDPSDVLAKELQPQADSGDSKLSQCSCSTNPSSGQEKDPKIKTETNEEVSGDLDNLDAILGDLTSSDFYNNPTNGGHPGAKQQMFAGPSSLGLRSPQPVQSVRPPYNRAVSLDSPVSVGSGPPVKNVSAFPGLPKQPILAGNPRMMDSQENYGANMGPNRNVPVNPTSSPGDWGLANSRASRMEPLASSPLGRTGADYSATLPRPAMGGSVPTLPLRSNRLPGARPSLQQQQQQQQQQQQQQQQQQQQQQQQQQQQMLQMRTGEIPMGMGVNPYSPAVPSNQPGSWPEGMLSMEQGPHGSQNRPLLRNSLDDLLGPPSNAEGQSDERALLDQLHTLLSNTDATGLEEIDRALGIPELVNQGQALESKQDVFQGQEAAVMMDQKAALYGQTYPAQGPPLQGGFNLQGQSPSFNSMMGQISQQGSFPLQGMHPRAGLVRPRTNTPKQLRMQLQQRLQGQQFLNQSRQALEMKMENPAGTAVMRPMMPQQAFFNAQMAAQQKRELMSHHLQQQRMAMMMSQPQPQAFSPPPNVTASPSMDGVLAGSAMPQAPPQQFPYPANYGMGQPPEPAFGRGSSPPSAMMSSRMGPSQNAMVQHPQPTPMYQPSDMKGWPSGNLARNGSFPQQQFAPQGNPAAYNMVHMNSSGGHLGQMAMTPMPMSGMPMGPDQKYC
# Tat export inh = inhibitors of E. coli Tat protein transport. inhibition, % at 10 µM. E. coli MC4100 TorA-mCherry Tat export, fluorescence. 340,000 tested, 0.036% active. AID 488895;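 active = mean replicate inhibition at least 50% and at least half of replicates individually reaching 50%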;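 note: exported cargo escapes ClpAP degradation while cytoplasmic cargo is degraded and loses fluorescence; 0% = median of neutral control wells and 100% = median of NaSCN control wells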
# E coli growth-2 = E. coli growth inhibition; Escherichia coli growth, OD600, 23 h; active compounds read low; 330,000 tested, 0.21% active; OD600 absorbance (concentration not given with the values);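 active = OD600 absorbance below the run mean of sample wells minus 3.6 SD, in any replicate, cut at about 0.56 in these data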
# AddAB confirm = growth loss of T4-infected E. coli expressing H. pylori AddAB, confirmed | shares compounds with AddAB inh | E. coli V3065 expressing H. pylori AddAB, T4 phage, OD; T4 phage with gene 2 nonsense mutations | inhibition, % at 11.9 µM | 880 tested, 64% active | AID 488942;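 active = mean inhibition above a set limit taken from the earlier primary screen, cut at about 13% in these data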;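 note: higher means less bacterial growth since AddAB block lets phage replicate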
# RecBCD counter = reduces growth of phage-infected RecBCD+ E. coli, AddAB inhibitor counter-screen; shares compounds with AddAB inh; AID 488955; 880 tested, 73% active; inhibition, % at 11.9 µM; E. coli V66 + mutant T4 phage, OD growth;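 active = mean inhibition above the mean of solvent-only control wells plus 3 SD, cut at about 4% in these data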;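 note: optical density read after an 18 h incubation at 37 °C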
# bact viab count = counter-screen: bacterial growth inhibition. shares compounds with AddAB inh. bacterial viability, absorbance (AddAB counterscreen). inhibition, % at 11.9 µM. 880 tested, 35% active. AID 488956; in the data active = inhibition above about 25%
# RecBCD conf = confirmation: growth loss of phage-infected RecBCD+ E. coli (RecBCD inhibitor screen). shares compounds with phage Ecoli inh. E. coli V66 + T4 2- phage, growth OD. inhibition, % at 11.9 µM. 890 tested, 45% active;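 active = mean inhibition over triplicates exceeding the hit threshold derived in the original primary screen, cut at about 11% in these data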
# Ecoli viability = inhibits E. coli viability, flagging RecBCD hits as nonselective | shares compounds with phage Ecoli inh | inhibition, % at 11.9 µM | absorbance (OD) growth | 890 tested, 29% active; in the data active = inhibition above about 20%;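 note: E. coli strain V66 grown with compound alone and no phage infection; 0% = bacteria with DMSO vehicle only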
# AddAB phage OD = growth loss of phage-infected AddAB E. coli, RecBCD counter-screen; shares compounds with phage Ecoli inh; inhibition, % at 11.9 µM; 890 tested, 45% active; E. coli expressing H. pylori AddAB + T4 phage, OD growth; gene 2 mutant T4, recBCD-deleted host;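 active = mean inhibition above the solvent-only control wells' mean plus 3 SD, cut at about 22% in these data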;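 note: higher means less bacterial growth from phage killing when AddAB is blocked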
# The depositor's hits bear a star; x = no result shown.
SMILES,AddAB inh,phage Ecoli inh,E coli growth-1,pCIP destab,Tat export inh,E coli growth-2,RecBCD conf,Ecoli viability,AddAB phage OD,others
COc1ccc(N(CC(=O)N2CCN(Cc3ccccc3)CC2)S(=O)(=O)c2ccccc2)cc1,-0.1,0.5,1.4,-6.8,3.4,0.731,x,x,x,
CC(=O)c1c(C)n([O-])c2cc(F)c(F)cc2[n+]1=O,63.2*,21.9*,52.8*,7.1,29.3,0.111*,23.4*,31.1*,91.4*,AddAB confirm=98.0*;RecBCD counter=25.8*;bact viab count=88.3*
COc1cc2cccc(OC)c(=O)c2c(OC)c1OC,3.7,1.3,3.7,-1.7,-4.0,0.736,x,x,x,
Cc1ccc(/C=N\NC(=O)c2ccc(Cn3cc(Br)c([N+](=O)[O-])n3)o2)o1,36.2*,12.5*,27.1*,-19.1,4.9,x,5.6,8.9,44.0*,AddAB confirm=72.8*;RecBCD counter=9.4*;bact viab count=51.3*
Cc1ccc(S(=O)(=O)N2CCOCC2)cc1NC(=O)CNCc1ccc(Cl)cc1Cl,1.3,12.0*,-0.8,x,-4.0,0.705,1.0,1.1,4.7,
O=C1c2cccc(O)c2C(=O)c2c(O)cc(CO)cc21,2.5,x,-0.5,x,x,x,x,x,x,
O=C(CCN1CCN(c2ccccc2)CC1)N/N=C/c1ccc([N+](=O)[O-])o1,26.4*,7.0,6.9,-7.5,6.9,x,x,x,x,AddAB confirm=78.1*;RecBCD counter=3.7;bact viab count=7.2
Cc1occc1C(=O)NNC(=O)Nc1ccc(F)cc1F,-1.1,1.0,-0.9,-11.0,-4.3,0.654,x,x,x,
CCOc1cc(C(=O)CCC(=O)OCC(=O)NC(=O)NCC(C)C)ccc1O,3.5,0.9,1.8,-11.6,-3.1,0.729,x,x,x,
CNCCCCOc1ccccc1-c1ccccc1,-1.2,21.1*,-0.8,-19.2,2.4,0.637,-0.2,1.6,4.1,
Cn1c(=O)c2c(nc(CN3CCC(C(N)=O)CC3)n2Cc2c(F)cccc2Cl)n(C)c1=O,-0.8,3.5,-4.4,-8.0,-5.9,0.716,x,x,x,
CC(=O)NC(c1ccc2ccccc2c1)c1ccc2cccnc2c1O (stereo unspecified),29.5*,24.4*,27.0*,-7.3,-6.7,x,16.0*,19.8*,31.9*,AddAB confirm=28.4*;RecBCD counter=21.9*;bact viab count=20.2
O=C(CCn1cnc(-c2ccccc2)c1-c1ccccc1)N/N=C/c1ccccc1O,2.0,11.0*,0.9,10.7,1.6,x,3.5,1.8,4.9,
Cc1ccc(-c2nc3ccc(Cl)cc3c(=O)n2O)cc1,3.9,11.1*,6.5,-5.2,-5.8,0.663,4.9,6.8,9.8,
CCc1nnc(NS(=O)(=O)c2ccc(N=Cc3c(C)[nH]n(-c4ccc(Cl)cc4)c3=O)cc2)s1,13.5*,9.5,8.9,-3.5,-8.3,x,x,x,x,AddAB confirm=8.5;RecBCD counter=7.0*;bact viab count=10.8
O=c1c(O)c(-c2cccs2)oc2ccc(Cl)cc12,6.7,13.5*,7.7,-489.9,-4.6,0.629,2.8,4.9,7.7,
CNC(=S)N1CCn2cccc2C1c1cc(OC)c(OC)c(OC)c1 (stereo unspecified),-0.1,0.6,-1.5,1.5,-0.5,0.673,x,x,x,
Cc1ccc(CNC(=O)c2ccc3c(=O)c(O)c(-c4ccc(C)cc4)[nH]c3c2)cc1,16.9*,17.3*,20.0*,-21.9,2.7,0.64,11.0*,14.9,19.4,AddAB confirm=20.9*;RecBCD counter=18.6*;bact viab count=20.3
O=C1C2C3C=CC(C4CC34)C2C(=O)N1/N=C/c1ccc([N+](=O)[O-])o1 (stereo unspecified),7.4,6.6,3.4,-2.4,-4.4,x,x,x,x,
CCc1nnc(NS(=O)(=O)c2ccc(N)cc2)s1,8.2,11.7*,7.9,0.5,8.0,0.631,7.7,5.4,18.8,
Cc1cc(=O)oc2cc(OCC(=O)OCC(=O)NC(C)C)ccc12,0.4,1.4,0.9,-17.2,2.3,0.697,x,x,x,
Cc1cc(C)c(C)c(S(=O)(=O)N2CCC(C(=O)NNC(=O)c3ccccc3O)CC2)c1C,14.9*,11.7*,8.8,x,-6.0,0.645,0.5,1.2,-0.1,AddAB confirm=10.8;RecBCD counter=8.1*;bact viab count=6.1
CC1CCN(c2ccccc2NC(=O)c2ccc([N+](=O)[O-])o2)CC1,3.1,0.1,-3.0,0.4,-2.3,0.696,x,x,x,
CCn1cc(C(=O)O)c(=O)c2cc(F)c(N3CCN(C(=S)Nc4ccccc4OC)CC3)cc21,97.5*,99.7*,99.1*,-19.3,24.3,0.0735*,101.6*,102.9*,101.7*,AddAB confirm=98.5*;RecBCD counter=99.4*;bact viab count=98.9*
CC1CCc2c(N3CCC(O)CC3)c(F)cc3c(=O)c(C(=O)O)cn1c23 (stereo unspecified),100.8*,102.6*,101.7*,x,59.8*,0.059*,101.8*,103.2*,102.7*,AddAB confirm=95.9*;RecBCD counter=99.0*;bact viab count=97.2*
SMILES,AddAB inh,phage Ecoli inh,E coli growth-1,pCIP destab,Tat export inh,E coli growth-2,RecBCD conf,Ecoli viability,AddAB phage OD,others
CCC(=O)Nc1c2c(nn1-c1cccc(Cl)c1)CS(=O)(=O)C2,1.4,2.0,0.4,-2.4,-5.8,0.719,x,x,x,
CCC(ONc1ccccc1C(F)(F)F)(C(=O)NN(C)C)c1ccccc1 (stereo unspecified),100.5*,17.4*,22.8*,x,-10.0,0.503,11.5*,12.3,103.2*,AddAB confirm=98.3*;RecBCD counter=13.9*;bact viab count=62.0*
CCCOc1ccc(S(=O)(=O)n2cc(F)c(=O)[nH]c2=O)cc1,13.1*,3.3,6.4,-5.3,2.1,0.692,x,x,x,AddAB confirm=10.7;RecBCD counter=0.9;bact viab count=5.4
CN(C(=O)c1cc(COc2ccc(F)c(F)c2)on1)C1CCOC1 (stereo unspecified),-10.8,11.2*,0.3,-8.4,-5.5,0.65,-0.8,-0.8,3.5,
CCCC(=O)NC(c1cccs1)c1cc(Cl)c2cccnc2c1O (stereo unspecified),26.8*,21.0*,28.6*,-5.8,2.3,0.701,11.2*,14.2,19.3,AddAB confirm=22.5*;RecBCD counter=20.4*;bact viab count=19.6
Cc1cccc(N2C(=O)CSC2=NNC(=O)c2ccc(Br)cc2)c1C,x,x,x,x,x,0.604,x,x,x,
FC(F)(F)c1ccc(NC(=S)NCc2ccccc2)cc1,10.4,11.3*,9.5,-2.0,-7.4,0.531,6.2,6.8,7.6,
Cc1cc(Nc2ccccc2Cl)c2ccccc2n1,1.1,14.9*,1.8,x,-4.6,0.63,-0.4,-0.9,9.3,
CCCCCCN1Cc2ccccc2C1,3.3,4.5,-1.1,-3.9,2.4,0.746,x,x,x,
CCCCCCCCCCn1ccc(=N)cc1,14.2*,7.9,8.7,-8.3,-8.1,0.448*,x,x,x,AddAB confirm=6.1;RecBCD counter=4.3*;bact viab count=6.0
CC(=O)Nc1ccc(C=NNC(=O)CCN2CCN(c3ccccc3)CC2)cc1,x,x,x,x,x,0.674,x,x,x,
COc1ccc(CNC(=O)CCC(=O)N2CC(C)Oc3ccccc32)cc1 (stereo unspecified),1.0,3.0,-0.1,-5.0,-20.2,0.68,x,x,x,

# From PubChem BioAssay
